A selection: hits, their analogues and other compounds. The true share with any hit is near 3.8%.
HepG2 tox – HepG2 cytotoxicity, counter-screen for TGF-b inhibitors | HepG2 CAGA-GFP viability, ATP luminescence, 18 h | Potency, µM (titrated, usually from 46.1 µM), most hits filed as cytotoxic | 410,000 compounds, 0.76% hits
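CellTiter-Glo luminescence gave cytotoxicity after 18 hours at 37 degrees C. The cells were HepG2 CAGA-GFP in 1% FBS DMEM, stimulated with 500 pg/mL TGF-beta after compound addition. %Activity was normalised to no-cell wells (complete cell-killing) and DMSO (no toxicity), and curves were fitted and classified.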
Nrf2 block – Nrf2 pathway inhibition. A549 ARE-Fluc reporter, luciferase luminescence, 18-24 h. Potency, µM (doses to about 46 µM), hits mostly inhibitors. AID 504444. 360,000 compounds, 2.1% hits; further: nearly all actives have a fitted effect of over 60% in size
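Reporter: ARE-Fluc in A549. Exposure: 18-24 h, 37 °C, 5% CO2, 5% FBS OPTI-MEM. Readouts: fluorescent cytotoxicity (CellTiter-Fluor), then luminescent Nrf2 signal after BugLite.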
TGFb inhibitor – blocks TGF-b signaling; HepG2 CAGA-GFP TGF-b/SMAD3 reporter, GFP fluorescence, 18 h; TGF-beta stimulated, 500 pg/mL final; Potency, µM (doses to about 46.1 µM), hits mostly inhibitors; 410,000 compounds, 1.2% hits; AID 588855; further: nearly all actives have a fitted effect of over 65% in size
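Read-out: total well GFP (ex488/em500-530) summed from mean per-cell fluorescence. Cells: HEPG2 CAGA-GFP, 1% FBS DMEM, 18 h at 37 degrees C with 500 pg/mL final TGF-beta. Unstimulated wells served as the full-inhibition control; stimulated DMSO wells = 0%.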
ATXN viability – reduces viability in counter-screen for ATXN expression inhibitors | Potency, µM (top dose mostly 56.7 µM), most hits filed as cytotoxic | AID 651635 | 400,000 compounds, 0.49% hits | S2 cells (HEK-293 line with an ATXN2-luciferase reporter) viability, CellTiter-Fluor protease fluorescence, 24 h; further: nearly all actives have a fitted effect of over 40% in size
ATXN2 expr inh – reduces ATXN2 reporter expression in HEK-293 cells; 360,000 compounds, 0.72% hits; HEK-293 ATXN2-luciferase reporter, luminescence, 24 h; AID 1745845; Potency, µM (doses to about 57 µM), actives largely listed as inhibitors; further: nearly all actives have a fitted effect of over 55% in size
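qHTS (up to 57 uM final) was run with 24 h compound exposure of reporter cells at 37 °C. Each well was multiplexed: SteadyGlo luminescence measured ATXN2-luciferase expression after a fluorogenic Gly-Phe-AFC viability readout (25 uM final).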
A549 tox – A549 cytotoxicity, counter-screen for Nrf2 inhibitors; A549 ARE-Fluc cells, CellTiter-Fluor viability, 18-24 h; Potency, µM (highest dose often 46 µM), most hits filed as inhibitors; 390,000 compounds, 0.16% hits
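A549 ARE-Fluc cells in 5% FBS OPTI-MEM, 5000 cells/well, rested 2 h then exposed to compounds in concentration-response for 18-24 h at 37 °C. Viability by CellTiter-Fluor fluorescence (Ex 405/Em 525) after 30 min; luciferase luminescence (BugLite, 15 min, RT) read afterwards.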
Hits are given with their value; – = inactive; ? = inconclusive; · = no result given; ! = a repeat was not active; [ ] = dose if it differs, or a comment. The call rests on the fitted dose curve; in most records, active means well fitted curve in the direction sought with a large enough effect; inconclusive means small, poorly fitted or top-dose-only effect, or another doubt; inactive means no such curve, though single readings can be large; an effect the other way counts as inactive or inconclusive.

SMILES	HepG2 tox	Nrf2 block	TGFb inhibitor	ATXN viability	ATXN2 expr inh	A549 tox
C/C=C(\C)C(=O)OC1c2c(ccc3ccc(=O)oc23)OC(C)(C)C1OC(C)=O (stereo unspecified)	–	?	–	?	–	–
O=C(/C=C/C(Cl)(Cl)Cl)Nc1ccc(Cl)cc1	12.6µM	–	?	?	?	–
COC(=O)c1ccc(NC(=O)CN2C(=O)c3ccccc3S2(=O)=O)cc1	–	–	–	–	–	–
CCN(Cc1ccccc1)c1ccccc1	–	–	–	–	–	–
Cc1ccc(NC(=O)c2cc(=O)c3ccccc3o2)cc1S(=O)(=O)N1CCCCC1	–	16µM	–	–	–	–
Cc1ccc(NC(=O)CN2CCOCC2)cc1C	–	–	–	–	–	–
Cc1oc2c(c1C(=O)c1ccccc1)C(=O)C(=O)c1ccccc1-2	4.47µM	·	?	·	3.55µM	?
O=C(Nc1nccs1)c1ccc(N2C(=O)C3CCCCC3C2=O)cc1 (stereo unspecified)	–	–	?	–	–	–
CC[C@H](CO)Nc1nc(NCc2ccccc2)c2ncn(C(C)C)c2n1	·	·	·	·	24µM	·
Cc1cc(N/N=C/c2cccc(Cl)c2)nc(NCc2ccccc2)n1	10µM	?	20µM	?	?	?
O=C(N/N=C/c1cc([N+](=O)[O-])ccc1O)c1cccc(N2CCCC2=O)c1	–	?	–	?	17.8µM	–
COc1ccc(OCC(O)CN2CCCC2)cc1 (stereo unspecified)	13µM	–	–	–	·	–
CNC(=O)c1nn(C)c2c1C(C)(C)Cc1cnc(Nc3ccc(N4CCN(C)CC4)cc3)nc1-2	·	·	·	·	1.7µM	·
COc1ccc(Nc2cc(C(=O)NCCCN3CCOCC3)c3ccccc3n2)c(OC)c1	–	–	–	?	–	–
COc1ccc(CN2CCNC(=O)C2CC(=O)N(C)C2CCOCC2)c(F)c1 (stereo unspecified)	–	–	–	–	–	–
CCC(C)S(=O)(=O)c1oc(-c2cccs2)nc1S(=O)(=O)c1ccccc1 (stereo unspecified)	2µM	?	1.1µM	·	·	?
CCN(CC(=O)NCc1ccc(Cl)cc1)C(=O)c1ccc(C#N)cc1	–	–	–	–	–	–
CSc1nc(COC(=O)NC(C)C)c(COC(=O)NC(C)C)n1Cc1ccccc1	–	·	–	–	–	·
Nc1ncnc2c1ncn2-c1ccccc1Cl	–	–	–	–	–	–
COc1ccc(NC(=O)C2CC(=O)N(CCc3ccc(Cl)cc3)C2)cc1 (stereo unspecified)	–	–	–	–	–	–
NC(=O)N/N=C\c1cc(Br)ccc1O	–	–	–	·	?	–
CC(=O)c1c(C)[nH]c(C(=O)CN(C)CC(=O)Nc2ccccc2Cl)c1C	–	?	–	–	–	–
COc1ccc2c(Sc3ccc(C)cc3)c(C(=O)NC(C)C)[nH]c2c1	–	23µM	–	–	–	–
CN(c1ccccc1)S(=O)(=O)c1cccc(NC(=O)Cn2cnc3c2c(=O)n(C)c(=O)n3C)c1	–	10µM	–	–	–	–
CC(C)Cn1cc(NC(=O)NCc2cccc(Cl)c2)c2ccccc2c1=O	–	–	–	–	–	–
SMILES	HepG2 tox	Nrf2 block	TGFb inhibitor	ATXN viability	ATXN2 expr inh	A549 tox
O=S(=O)(c1ccccc1Cl)N1CCCC(c2nc(-c3cccnc3)no2)C1 (stereo unspecified)	–	25.9µM	?	–	–	–
Cc1cc(C(=O)CCC(=O)N(C)CC2COc3ccccc3O2)c(C)s1 (stereo unspecified)	–	·	–	–	·	·
Nc1nc(Nc2ccccc2F)nc(N2CCOCC2)c1[N+](=O)[O-]	–	–	–	–	–	–
Cc1oc(-c2cccc3ccccc23)nc1CN1CCN(c2ncnc3ccccc23)CC1	–	18µM	–	?	?	?
CC1=C(C(=O)OCc2ccc(C)cc2)C(c2cccc(F)c2F)CC(=O)N1 (stereo unspecified)	–	23µM	?	–	–	–
Cc1ccccc1NC(=O)/C=C/c1ccc([N+](=O)[O-])s1	7.9µM	?	7.1µM	10µM	10µM	?
Cn1nnnc1SCC(=O)Nc1ccc(S(=O)(=O)N2CCOCC2)cc1	–	–	–	–	–	–
COc1ccc(NC(=O)C2CC(=O)N(Cc3ccc(C)cc3)C2)cc1S(=O)(=O)N1CCCCC1 (stereo unspecified)	–	?	–	–	–	–
CC1C/C(=C\c2cccnc2)C(=O)/C(=C/c2cccnc2)C1 (stereo unspecified)	16µM	–	?	·	?	–
COc1cc(-c2nc(Cn3nnc(C(=O)Nc4cccc(Cl)c4)c3C)c(C)o2)cc(OC)c1OC	–	–	–	–	–	–
COc1cc(OC)c(OC)cc1CCC(C)NCCC(c1ccccc1)c1ccccc1 (stereo unspecified)	11µM	–	14µM	16µM	·	–
Cc1ccc(CNC(=O)C2CCCN(Cc3nc(-c4cccc(C)c4)oc3C)C2)cc1 (stereo unspecified)	16µM	?	?	·	·	–
N#CC1=C(N)N2C(=C(C#N)C1c1ccc(Br)cc1)Nc1ccccc12 (stereo unspecified)	–	12µM	2.8µM	·	?	?
Cc1ccc([C@@H]2C[C@H]3[C@@H](CN2S(=O)(=O)c2ccc(C)cc2)C(=O)C[C@@H](c2ccc(Cl)cc2)N3S(=O)(=O)c2ccccc2C)cc1	–	·	–	–	–	·
Cc1ccc(C)c(N2CCN(C(=O)CCc3c(C)nn(-c4ccc(N5CCCC5)nn4)c3C)CC2)c1	–	?	13µM	·	·	–
C=CCn1cc(C(=O)NCCN(CC)CC)c(=O)c2cc(S(=O)(=O)N3CCCCCC3)ccc21	–	–	–	–	–	–
COc1cc(Cn2c(=O)oc3ccc(C)cc32)ccc1OCCC(C)C	–	21µM	?	–	–	–
C[C@H](NC(=O)c1nc[nH]c1C(=O)N[C@@H](Cc1ccccc1)C(=O)OC(C)(C)C)C(=O)OC(C)(C)C	15.8µM	?	?	·	?	–
CC(=O)Nc1ccc(S(=O)(=O)NC2=C(N3CCN(c4ccc(F)cc4)CC3)C(=O)c3ccccc3C2=O)cc1	–	?	11µM	?	–	?
COc1ccccc1NC(=S)NCc1ccccc1Cl	–	–	–	–	–	–
O=C(NNC(=O)C12CC3CC(CC(C3)C1)C2)c1cnccn1	–	–	–	?	–	–
O=C(CSc1nc2nn(-c3ccccc3)c(=O)c-2c2n1CCCCC2)Nc1ccc(F)c(F)c1	–	18µM	–	–	–	?
COc1ccccc1N(C)S(=O)(=O)c1ccc(C(=O)NCC(C)C)cc1	–	?	–	–	–	–
COc1ccc(CC(=O)NCC(c2cccs2)S(=O)(=O)c2ccc(Cl)cc2)cc1 (stereo unspecified)	–	·	–	·	·	–
CC(=O)NN1C(=O)c2ccc3c4c(ccc(c24)C1=O)C(=O)N(NC(C)=O)C3=O	10µM	–	7.94µM	·	·	–

Screening results from PubChem BioAssay.
